The campaign covered roughly 5,500 compounds. About 2,000 (36%) were called active. Inconclusive results (about 18%) are left out. Cut-off read from the data, not from the text of the source: active = normalized growth mostly below about 0.91 (no sharp cut-off); inconclusive = no clear call, values can overlap the other calls; inactive = mostly above about 0.92. This is one part of the list.
Assay: chemical genetic growth profiling, strain panel (AID 1159580);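 note: tested at 20 µM; growth read once vehicle control cultures reached saturation at 30 °C; 1 = growth at the plate median or of vehicle wells; lower values mean less growth of the strain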
Settings: growth OD

Measured: normalized growth

O=C(N[C@@H](CO)[C@H](O)c1ccc([N+](=O)[O-])cc1)C(Cl)Cl
inactive: S. cerevisiae deletion strains, locus YJR075W, strain HOC1, active compounds read low 1.02 | S. cerevisiae deletion strains, locus YKL009W, strain mrt4, active compounds read low 1.01 | S. cerevisiae deletion strains, locus YKL068W, active compounds read low 1 | S. cerevisiae deletion strains, locus YKL085W, strain MDH1 (second series), active compounds read low 1 | S. cerevisiae deletion strains, locus YKL085W, strain MDH1, active compounds read low 1 | S. cerevisiae deletion strains, locus YKL160W, strain elf1, active compounds read low 1.04 | S. cerevisiae deletion strains, locus YKL190W, strain CNB1, active compounds read low 1 | S. cerevisiae deletion strains, locus YKR001C, strain vps1, active compounds read low 1 | S. cerevisiae deletion strains, locus YKR026C, strain gcn3, active compounds read low 1.04 | S. cerevisiae deletion strains, locus YKR091W, strain srl3, active compounds read low 0.999 | S. cerevisiae deletion strains, locus YLL001W, strain dnm1, active compounds read low 1.01 | S. cerevisiae deletion strains, locus YLL026W, active compounds read low 0.998 | S. cerevisiae deletion strains, locus YLL041C, strain sdh2, active compounds read low 1.01 | S. cerevisiae deletion strains, locus YLR027C, strain aat2, active compounds read low 1.02 | S. cerevisiae deletion strains, locus YLR039C, strain RIC1, active compounds read low 1.01 | S. cerevisiae deletion strains, locus YLR058C, strain SHM2, active compounds read low 1 | S. cerevisiae deletion strains, locus YLR102C, strain apc9, active compounds read low 1.01 | S. cerevisiae deletion strains, locus YLR113W, strain HOG1, active compounds read low 0.972 | S. cerevisiae deletion strains, locus YLR221C, strain rsa3, active compounds read low 1.02 | S. cerevisiae deletion strains, locus YLR258W, strain gsy2, active compounds read low 1.01 | S. cerevisiae deletion strains, locus YLR262C, strain YPT6 (second series), active compounds read low 1.01 | S. cerevisiae deletion strains, locus YLR262C, strain YPT6, active compounds read low 1.03 | S. cerevisiae deletion strains, locus YLR268W, strain sec22, active compounds read low 1.05 | S. cerevisiae deletion strains, locus YLR320W, strain mms22, active compounds read low 1 | S. cerevisiae deletion strains, locus YLR330W, strain CHS5, active compounds read low 0.999 | S. cerevisiae deletion strains, locus YLR342W, strain FKS1 (second series), active compounds read low 1.01 | S. cerevisiae deletion strains, locus YLR342W, strain FKS1, active compounds read low 1.01 | S. cerevisiae deletion strains, locus YLR357W, strain rsc2, active compounds read low 1.08 | S. cerevisiae deletion strains, locus YLR370C, strain arc18, active compounds read low 1.02 | S. cerevisiae deletion strains, locus YLR371W, strain rom2, active compounds read low 1.02 | S. cerevisiae deletion strains, locus YLR384C, strain iki3, active compounds read low 1.02 | S. cerevisiae deletion strains, locus YLR418C, strain cdc73, active compounds read low 1.01 | S. cerevisiae deletion strains, locus YML016C, strain PPZ1, active compounds read low 1 | S. cerevisiae deletion strains, locus YML032C, strain rad52, active compounds read low 1.03 | S. cerevisiae deletion strains, locus YML120C, strain ndi1, active compounds read low 1 | S. cerevisiae deletion strains, locus YML124C, strain tub3, active compounds read low 1 | S. cerevisiae deletion strains, locus YMR058W, strain fet3, active compounds read low 1.01 | S. cerevisiae deletion strains, locus YMR078C, strain ctf18, active compounds read low 1.01 | S. cerevisiae deletion strains, locus YMR125W, strain sto1, active compounds read low 1.02 | S. cerevisiae deletion strains, locus YMR129W, active compounds read low 1.02 | S. cerevisiae deletion strains, locus YMR205C, strain PFK2, active compounds read low 1 | S. cerevisiae deletion strains, locus YMR223W, strain ubp8, active compounds read low 0.974 | S. cerevisiae deletion strains, locus YMR231W, strain pep5, active compounds read low 1.02 | S. cerevisiae deletion strains, locus YMR263W, strain SAP30, active compounds read low 1.02 | S. cerevisiae deletion strains, locus YMR307W, strain GAS1, active compounds read low 0.986 | S. cerevisiae deletion strains, locus YNL067W, strain RPL9B, active compounds read low 1.03 | S. cerevisiae deletion strains, locus YNL071W, strain lat1, active compounds read low 1.02 | S. cerevisiae deletion strains, locus YNL128W, strain TEP1, active compounds read low 1.01 | S. cerevisiae deletion strains, locus YNL153C, strain GIM3, active compounds read low 1.03 | S. cerevisiae deletion strains, locus YNL183C, strain NPR1, active compounds read low 0.921 | S. cerevisiae deletion strains, locus YNL209W, strain ssb2, active compounds read low 1.03 | S. cerevisiae deletion strains, locus YNL233W, strain BNI4, active compounds read low 1.02 | S. cerevisiae deletion strains, locus YNL248C, strain rpa49, active compounds read low 1.04 | S. cerevisiae deletion strains, locus YNL250W, strain rad50, active compounds read low 1 | S. cerevisiae deletion strains, locus YNL271C, strain bni1, active compounds read low 1.01 | S. cerevisiae deletion strains, locus YNL298W, strain CLA4, active compounds read low 1.02 | S. cerevisiae deletion strains, locus YNL307C, strain MCK1, active compounds read low 1.01 | S. cerevisiae deletion strains, locus YNL322C, strain KRE1 (second series), active compounds read low 1.04 | S. cerevisiae deletion strains, locus YNL322C, strain KRE1, active compounds read low 0.999 | S. cerevisiae deletion strains, locus YNR049C, strain mso1, active compounds read low 1.01 | S. cerevisiae deletion strains, locus YNR052C, strain pop2, active compounds read low 1.01 | S. cerevisiae deletion strains, locus YOL006C, strain TOP1, active compounds read low 1.1 | S. cerevisiae deletion strains, locus YOL012C, strain htz1 1.24 | S. cerevisiae deletion strains, locus YOL147C, strain pex11, active compounds read low 1.03 | S. cerevisiae deletion strains, locus YOR001W, strain rrp6, active compounds read low 1.02 | S. cerevisiae deletion strains, locus YOR061W, strain CKA2, active compounds read low 1.01 | S. cerevisiae deletion strains, locus YOR069W, strain VPS5, active compounds read low 1 | S. cerevisiae deletion strains, locus YOR070C, strain gyp1, active compounds read low 1 | S. cerevisiae deletion strains, locus YOR080W, strain dia2, active compounds read low 1.02 | S. cerevisiae deletion strains, locus YOR083W, strain WHI5, active compounds read low 0.984 | S. cerevisiae deletion strains, locus YOR106W, strain vam3, active compounds read low 1.02 | S. cerevisiae deletion strains, locus YOR136W, strain idh2, active compounds read low 0.998 | S. cerevisiae deletion strains, locus YOR144C, strain elg1, active compounds read low 1.01 | S. cerevisiae deletion strains, locus YOR184W, strain ser1, active compounds read low 1 | S. cerevisiae deletion strains, locus YOR231W, strain MKK1, active compounds read low 0.956 | S. cerevisiae deletion strains, locus YOR265W, strain rbl2, active compounds read low 1.02 | S. cerevisiae deletion strains, locus YOR270C, strain vph1, active compounds read low 1.07 | S. cerevisiae deletion strains, locus YOR290C, strain snf2, active compounds read low 1.02 | S. cerevisiae deletion strains, locus YOR316C, strain cot1, active compounds read low 1.01 | S. cerevisiae deletion strains, locus YPL051W, strain arl3, active compounds read low 1.02 | S. cerevisiae deletion strains, locus YPL055C, strain LGE1, active compounds read low 0.986 | S. cerevisiae deletion strains, locus YPL078C, strain atp4, active compounds read low 1.03 | S. cerevisiae deletion strains, locus YPL106C, strain sse1, active compounds read low 1.01 | S. cerevisiae deletion strains, locus YPL240C, strain hsp82, active compounds read low 1.01 | S. cerevisiae deletion strains, locus YPL241C, strain CIN2, active compounds read low 1 | S. cerevisiae deletion strains, locus YPL256C, strain CLN2, active compounds read low 0.955 | S. cerevisiae deletion strains, locus YPR119W, strain clb2, active compounds read low 1 | S. cerevisiae deletion strains, locus YPR141C, strain kar3, active compounds read low 0.995 | S. cerevisiae deletion strains, locus YPR163C, strain tif3, active compounds read low 1.02 | S. cerevisiae deletion strains, locus YPR167C, strain met16, active compounds read low 0.999 | S. cerevisiae deletion strains, strain wtn01, active compounds read low 1.04 | S. cerevisiae strains, strain wild type, active compounds read low 1

From PubChem BioAssay AID1159580 (chemical genetic matrix, 2015)
